Data taken from ChEMBL document CHEMBL3988442, “University of Dundee, Small-Polar-MMV Screening Library” (2021).
For part of these data: Potency and affinity values are given separately.

Legend:
Parameters in all cases: scale not given: direction of the effect not stated beside the values
[1] = target: Protein translocase subunit SecA (Escherichia coli (strain K12)) (UniProt P10408); assay: Assay to Identify E. coli SecA ATPase Inhibitors; assay type: functional; settings: 30 µM
[2] = target: T1, Ubiquitin-activating enzyme e1, putative (Leishmania donovani (strain BPK282A1)) (UniProt E9BSI1); assay: Leishmania donovani Ubiquitin Activating Enzyme (LdE1); assay type: functional; settings: 30 µM
T1 sequence (whole entry): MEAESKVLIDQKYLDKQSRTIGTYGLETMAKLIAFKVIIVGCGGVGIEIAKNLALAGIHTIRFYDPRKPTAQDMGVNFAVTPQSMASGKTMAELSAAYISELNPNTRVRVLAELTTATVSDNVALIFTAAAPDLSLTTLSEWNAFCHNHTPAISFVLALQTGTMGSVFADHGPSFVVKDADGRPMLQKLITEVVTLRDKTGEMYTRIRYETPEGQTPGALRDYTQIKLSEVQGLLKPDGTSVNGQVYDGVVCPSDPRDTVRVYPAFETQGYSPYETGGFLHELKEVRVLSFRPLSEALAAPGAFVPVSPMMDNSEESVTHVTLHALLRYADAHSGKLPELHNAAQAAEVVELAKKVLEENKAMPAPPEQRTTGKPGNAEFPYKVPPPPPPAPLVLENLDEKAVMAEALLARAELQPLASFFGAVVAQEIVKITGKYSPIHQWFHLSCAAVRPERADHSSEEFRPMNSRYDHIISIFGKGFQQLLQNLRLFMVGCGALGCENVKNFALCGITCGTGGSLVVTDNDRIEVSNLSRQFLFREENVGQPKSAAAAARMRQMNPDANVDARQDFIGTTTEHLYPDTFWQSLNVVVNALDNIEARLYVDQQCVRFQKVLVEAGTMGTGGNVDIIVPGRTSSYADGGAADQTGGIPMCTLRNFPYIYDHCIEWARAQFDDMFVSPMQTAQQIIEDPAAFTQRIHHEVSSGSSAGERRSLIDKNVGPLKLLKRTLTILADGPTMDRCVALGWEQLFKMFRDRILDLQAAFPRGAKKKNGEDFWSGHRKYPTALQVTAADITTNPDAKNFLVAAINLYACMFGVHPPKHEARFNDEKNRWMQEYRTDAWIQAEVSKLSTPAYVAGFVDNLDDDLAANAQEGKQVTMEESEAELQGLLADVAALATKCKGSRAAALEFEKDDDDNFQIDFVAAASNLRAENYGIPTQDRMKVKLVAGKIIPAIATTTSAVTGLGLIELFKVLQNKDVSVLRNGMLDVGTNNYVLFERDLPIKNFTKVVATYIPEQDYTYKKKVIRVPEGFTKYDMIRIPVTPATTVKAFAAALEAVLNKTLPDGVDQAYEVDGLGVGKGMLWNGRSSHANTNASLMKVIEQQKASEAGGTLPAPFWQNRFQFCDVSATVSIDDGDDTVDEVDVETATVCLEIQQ

[3] = target: AMP-activated protein kinase, AMPK (Homo sapiens) (UniProt P54646+O43741+P54619+Q9UGJ0+Q9Y478+Q13131+Q9UGI9); assay: AMP-dependent Kinase enzyme assay. An in vitro enzyme assay that detects ADP turnover that is directly proportional to AMPK activity. This uses naive AMPK that is activated during the assay with MK-8722; assay type: functional; settings: 30 µM
[4] = target: Sialic acid-binding Ig-like lectin 9 (Homo sapiens) (UniProt Q9Y336); assay: Hs-Siglec9 ALPHAscreen SOP 20170721; settings: 10 µM
Sialic acid-binding Ig-like lectin 9 (Homo sapiens), sequence (Q9Y336 whole entry): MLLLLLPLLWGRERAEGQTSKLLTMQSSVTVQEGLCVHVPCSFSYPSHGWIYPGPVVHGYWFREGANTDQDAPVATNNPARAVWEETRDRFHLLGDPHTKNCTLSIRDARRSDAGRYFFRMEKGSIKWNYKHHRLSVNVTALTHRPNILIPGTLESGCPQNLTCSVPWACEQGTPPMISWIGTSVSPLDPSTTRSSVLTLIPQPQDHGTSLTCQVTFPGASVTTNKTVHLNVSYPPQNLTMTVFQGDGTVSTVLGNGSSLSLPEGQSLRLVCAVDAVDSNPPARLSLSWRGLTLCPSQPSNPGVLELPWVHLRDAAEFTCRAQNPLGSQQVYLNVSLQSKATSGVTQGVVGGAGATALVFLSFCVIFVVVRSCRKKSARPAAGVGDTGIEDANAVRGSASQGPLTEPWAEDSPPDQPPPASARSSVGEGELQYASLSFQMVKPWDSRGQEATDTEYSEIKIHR

Trypanosoma cruzi = assay: Trypanosoma cruzi phosphomannomutase and mannose-1-phosphate guanylyltransferase assay; assay type: functional; settings: 10 µM
[5] = target: T2, Arginase-2, mitochondrial (Homo sapiens) (UniProt P78540); assay: in vitro enzyme assay to detect the production of urea directly proportional to the activity of Arginase II; assay type: functional; settings: 33.3 µM; further: in the data most compounds retested in dose-response had high values
T2 sequence (whole entry): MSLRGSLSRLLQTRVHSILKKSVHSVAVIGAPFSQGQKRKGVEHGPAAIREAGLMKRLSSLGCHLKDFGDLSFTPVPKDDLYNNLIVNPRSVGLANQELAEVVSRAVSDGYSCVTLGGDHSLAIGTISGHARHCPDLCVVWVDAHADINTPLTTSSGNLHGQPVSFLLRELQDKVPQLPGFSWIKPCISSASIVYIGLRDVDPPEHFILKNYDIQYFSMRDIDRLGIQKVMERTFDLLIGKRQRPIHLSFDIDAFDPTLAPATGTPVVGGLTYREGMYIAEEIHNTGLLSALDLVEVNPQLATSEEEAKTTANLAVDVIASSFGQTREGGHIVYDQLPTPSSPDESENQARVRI

[6] = target: T3, Proteasome subunit beta (Trypanosoma cruzi) (UniProt O96673); assay: Trypanosoma cruzi proteasome chymotrypsin-like activity (TcProtChymo) assay.; further: in the data most compounds retested in dose-response had high values; assay type: functional; settings: 9.37 µM
T3 sequence (whole entry): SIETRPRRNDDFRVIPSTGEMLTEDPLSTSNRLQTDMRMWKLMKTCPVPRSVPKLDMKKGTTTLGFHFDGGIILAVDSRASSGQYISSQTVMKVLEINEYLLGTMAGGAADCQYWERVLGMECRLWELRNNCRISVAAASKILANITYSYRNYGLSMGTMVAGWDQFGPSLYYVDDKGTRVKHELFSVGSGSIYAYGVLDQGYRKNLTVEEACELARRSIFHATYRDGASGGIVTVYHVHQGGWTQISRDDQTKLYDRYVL

Homo sapiens = organism: Homo sapiens; assay: To identify inhibition of the IFN signalling (Jak-Stat) pathway via expression of an eGFP reporter gene under the control of an IFN-stimulated response element (ISRE) containing MxA promoter.; assay type: functional; settings: 30 µM
[7] = target: T4, Tyrosyl-tRNA synthetase, putative (Trypanosoma cruzi (strain CL Brener)) (UniProt Q4DSP6); assay: Trypanosoma cruzi tyrosyl tRNA synthetase (TcYRS) _High Tyrosine SOP; assay type: functional; settings: 30 µM; further: in the data most compounds retested in dose-response had high values
T4 sequence (whole entry): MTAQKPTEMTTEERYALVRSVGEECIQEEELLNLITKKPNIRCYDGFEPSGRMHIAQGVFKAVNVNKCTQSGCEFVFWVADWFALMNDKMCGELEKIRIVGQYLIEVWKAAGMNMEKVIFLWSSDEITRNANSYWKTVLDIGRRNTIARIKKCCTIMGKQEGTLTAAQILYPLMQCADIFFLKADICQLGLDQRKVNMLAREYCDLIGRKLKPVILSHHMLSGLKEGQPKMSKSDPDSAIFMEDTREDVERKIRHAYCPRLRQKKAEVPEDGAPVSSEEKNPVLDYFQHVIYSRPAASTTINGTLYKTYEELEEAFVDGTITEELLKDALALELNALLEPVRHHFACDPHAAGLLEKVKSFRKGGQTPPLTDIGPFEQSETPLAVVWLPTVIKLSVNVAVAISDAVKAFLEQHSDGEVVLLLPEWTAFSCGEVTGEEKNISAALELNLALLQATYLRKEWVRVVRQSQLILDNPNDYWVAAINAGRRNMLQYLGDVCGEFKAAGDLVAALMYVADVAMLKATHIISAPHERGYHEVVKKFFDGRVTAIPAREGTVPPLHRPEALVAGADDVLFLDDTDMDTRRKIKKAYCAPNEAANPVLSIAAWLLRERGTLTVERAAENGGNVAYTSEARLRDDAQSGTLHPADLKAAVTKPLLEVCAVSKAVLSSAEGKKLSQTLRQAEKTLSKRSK

[8] = target: T4, Tyrosyl-tRNA synthetase, putative (Trypanosoma cruzi (strain CL Brener)); assay: Trypanosoma cruzi tyrosyl tRNA synthetase (TcYRS) SOP; assay type: functional; settings: 30 µM
[9] = target: Chromo domain-containing protein 1 (Saccharomyces cerevisiae (strain ATCC 204508 / S288c) (Baker's yeast)) (UniProt P32657); assay: ScCHD-1 Enzyme Inhibition Assay; assay type: functional; settings: 30 µM; further: in the data most compounds retested in dose-response had high values
Chromo domain-containing protein 1 (Saccharomyces cerevisiae (strain ATCC 204508 / S288c) (Baker's yeast)), sequence (P32657 whole entry, the tested form may be a part): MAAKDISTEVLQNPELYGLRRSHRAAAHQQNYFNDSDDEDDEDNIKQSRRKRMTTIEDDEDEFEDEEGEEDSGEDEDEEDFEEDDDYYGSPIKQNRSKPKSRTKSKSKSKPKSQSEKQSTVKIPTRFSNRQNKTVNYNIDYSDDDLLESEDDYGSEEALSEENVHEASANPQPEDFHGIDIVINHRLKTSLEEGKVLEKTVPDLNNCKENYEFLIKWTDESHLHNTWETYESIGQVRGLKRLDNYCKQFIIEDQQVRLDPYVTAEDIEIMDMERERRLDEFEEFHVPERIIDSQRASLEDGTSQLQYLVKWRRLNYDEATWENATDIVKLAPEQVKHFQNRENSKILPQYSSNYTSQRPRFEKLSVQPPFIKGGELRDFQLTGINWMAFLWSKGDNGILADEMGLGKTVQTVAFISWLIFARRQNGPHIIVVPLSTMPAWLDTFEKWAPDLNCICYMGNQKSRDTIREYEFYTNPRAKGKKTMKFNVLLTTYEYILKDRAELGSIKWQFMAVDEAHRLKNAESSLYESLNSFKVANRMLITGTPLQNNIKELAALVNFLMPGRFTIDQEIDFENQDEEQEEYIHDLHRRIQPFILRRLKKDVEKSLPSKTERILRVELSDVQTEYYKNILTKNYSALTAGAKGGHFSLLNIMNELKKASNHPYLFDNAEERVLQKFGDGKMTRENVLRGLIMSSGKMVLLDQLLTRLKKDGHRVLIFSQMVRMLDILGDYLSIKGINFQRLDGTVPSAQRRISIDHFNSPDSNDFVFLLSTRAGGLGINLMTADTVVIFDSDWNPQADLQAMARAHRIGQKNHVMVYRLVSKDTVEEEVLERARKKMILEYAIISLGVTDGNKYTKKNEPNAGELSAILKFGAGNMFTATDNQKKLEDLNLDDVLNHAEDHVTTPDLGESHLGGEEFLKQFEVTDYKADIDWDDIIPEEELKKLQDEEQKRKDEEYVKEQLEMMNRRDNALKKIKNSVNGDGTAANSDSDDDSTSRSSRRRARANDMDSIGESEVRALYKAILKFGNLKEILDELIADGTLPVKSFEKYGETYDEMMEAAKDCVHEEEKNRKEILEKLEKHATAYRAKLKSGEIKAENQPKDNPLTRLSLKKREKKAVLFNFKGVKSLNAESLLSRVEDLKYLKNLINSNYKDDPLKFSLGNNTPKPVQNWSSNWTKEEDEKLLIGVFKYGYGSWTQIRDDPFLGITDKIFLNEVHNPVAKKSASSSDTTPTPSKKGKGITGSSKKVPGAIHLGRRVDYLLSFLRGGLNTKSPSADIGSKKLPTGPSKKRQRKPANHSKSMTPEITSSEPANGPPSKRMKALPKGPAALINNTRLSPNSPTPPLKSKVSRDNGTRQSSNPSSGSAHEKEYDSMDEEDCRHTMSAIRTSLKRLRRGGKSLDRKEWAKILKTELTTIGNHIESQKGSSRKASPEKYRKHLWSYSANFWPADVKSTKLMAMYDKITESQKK

Protein translocase subunit SecA (Escherichia coli (strain K12)), sequence (P10408 whole entry): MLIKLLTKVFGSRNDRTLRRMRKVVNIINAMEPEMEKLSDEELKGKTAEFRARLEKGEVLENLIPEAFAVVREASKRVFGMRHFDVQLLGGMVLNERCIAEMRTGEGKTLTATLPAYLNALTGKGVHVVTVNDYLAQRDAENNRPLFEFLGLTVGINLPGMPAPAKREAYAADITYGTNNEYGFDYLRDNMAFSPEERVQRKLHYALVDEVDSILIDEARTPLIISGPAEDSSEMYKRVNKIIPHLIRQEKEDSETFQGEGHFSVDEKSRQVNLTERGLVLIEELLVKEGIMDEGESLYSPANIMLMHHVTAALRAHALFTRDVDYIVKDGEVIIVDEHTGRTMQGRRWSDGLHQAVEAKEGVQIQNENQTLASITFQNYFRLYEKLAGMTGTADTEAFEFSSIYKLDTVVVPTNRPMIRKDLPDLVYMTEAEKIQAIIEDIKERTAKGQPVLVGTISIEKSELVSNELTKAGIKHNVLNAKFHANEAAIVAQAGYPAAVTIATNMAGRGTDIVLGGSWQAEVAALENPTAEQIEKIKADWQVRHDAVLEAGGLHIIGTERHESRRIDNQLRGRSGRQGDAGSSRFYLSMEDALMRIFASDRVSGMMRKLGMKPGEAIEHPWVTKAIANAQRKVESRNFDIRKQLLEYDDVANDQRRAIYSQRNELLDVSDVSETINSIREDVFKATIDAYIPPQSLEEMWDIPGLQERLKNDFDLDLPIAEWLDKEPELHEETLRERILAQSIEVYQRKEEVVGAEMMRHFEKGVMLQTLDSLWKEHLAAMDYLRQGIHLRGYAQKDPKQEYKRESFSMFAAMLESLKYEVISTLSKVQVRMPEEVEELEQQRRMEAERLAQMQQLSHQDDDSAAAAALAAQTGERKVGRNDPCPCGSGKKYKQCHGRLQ

Structure (SMILES)	Percent Effect [1] [%]	Percent Effect [2] [%]	Percent Effect [3] [%]	Percent Effect [4] [%]	Percent Effect (Trypanosoma cruzi) [%]	Percent Effect [5] [%]	Percent Effect [6] [%]	Percent Effect (Homo sapiens) [%]	Percent Effect [7] [%]	Percent Effect [8] [%]	Percent Effect [9] [%]
Cn1cc(CCNC(=O)NC2CCS(=O)(=O)C2)cn1 (stereo unspecified)	-5.97	-1.39	-3.17	-1.6	-4.57	-0.442	11.8	-0.804	0	5.13	-1.44
CNC(=O)N1C[C@H]2CC[C@@]3(N=C(c4ccccc4)NC3=O)[C@H]2C1	-5.03	2.6	0.951	7.17	9.73	-67.6	9.48	12.9	2.15	11.1	-1.88
CS(=O)(=O)N1CCC(C(=O)NC(Cc2ccsc2)c2ccccn2)CC1 (stereo unspecified)	-4.27	6.76	8.49	4.61	2.17	1.16	4.84	13.2	5.38	9.09	-8.15
O=C(CCNC(=O)C1CCCC1)NCc1cccnc1-n1cncn1	-4.32	15.8	-2.4	3.19	-1.21	-2.88	9.56	-0.451	14.3	25.9	-0.359
CN1CCCN(C[C@@H]2CN(C(=O)CCC3CCCC3)C[C@@H]2CO)CC1	-5.09	7.79	1.31	18.7	4.62	-8.28	3.66	-0.683	6.45	11.1	-3.02
CCn1nccc1CNC(=O)C1CC1	-5.07	10.4	-0.00833	7.25	5.61	-4.14	10.7	-23.9	8.6	18.5	132
COc1nccc(N2CCN(Cc3ccc(C)cc3)C(=O)C2)c1C#N	-1.96	15.6	-4.99	5.78	8.16	-33.1	13.3	-2.81	8.6	21	9
C=C1c2ccccc2C(=O)N1CCC(=O)N1CCNC(=O)C1	-2.89	15.8	-1.19	3.39	-2.07	6.51	29.6	-7.94	6.37	17.1	-3.42
CCCn1[nH]cc/c1=N\C(=O)CN1CCn2c(nnc2C2CC2)C1	-2.72	21.1	-11.3	-5.47	-4.13	3.83	16.5	22.7	5.39	9.76	-10.1
CS(=O)(=O)NC[C@]12COC[C@H]1CN(C(=O)c1ccccc1)C2	-1.33	-52	-0.526	9.67	-4.63	0.645	-1.22	11.1	-79.4	-147	-6.34
CNc1cc2c(nn1)CCN(C(=O)c1cc(F)cc(F)c1)C2	-4.7	10.4	2.19	3.45	2.84	-3.16	6.06	3.72	6.67	9.41	-21.1
O=C(O)C1(Cc2cccc(-c3ccc(F)c(F)c3)c2)CCOCC1	-3.39	1.35	13.4	4.42	-1.78	1.16	5.93	28.6	-15.1	-11.7	-15
CC(C)Oc1cccc(C(O)CNC(=O)CCc2ccncc2)c1 (stereo unspecified)	-3.24	-5.48	2.43	13.4	-3.97	-7.58	3.85	0.683	1.04	3.7	5.03
Cc1cc(C2CCCN(CCc3ccccn3)C2)n[nH]1 (stereo unspecified)	-4.83	2.53	-4	3.7	9.73	1.14	-1.23	-3.32	-7.39	11.4	-2.02
CCn1cc(NC(=O)NCC(O)COc2cccc(F)c2)cn1 (stereo unspecified)	2.07	13.2	-3.12	0.363	-7.14	1.92	6.68	13.5	2.45	17.1	-8.89
Cc1nccn1C1CCCN(C(=O)c2cc3ccccc3[nH]2)C1 (stereo unspecified)	-6.7	2.53	-10.1	1.72	-2.74	0.76	-4.83	27.9	-2.46	-3.8	-6.65
CN(CC1(O)CCCN(CCC2CCCCC2)C1=O)C1CCOCC1 (stereo unspecified)	-5.39	10.7	-4.88	15.6	7.5	6.77	6.8	6.58	4.92	13.6	-3.45
COc1ccc(F)cc1C(C)NC(=O)Nc1nnc(C)s1 (stereo unspecified)	-1.41	10.8	-8.69	27.9	4.99	13.7	9.7	17.2	5.38	16.1	3.4
COCC(=O)NCc1cc(=O)n2c(n1)CN(Cc1ccsc1)CCC2	-5.93	8.11	3.64	-0.625	-2.83	6.05	17.9	-15.7	2.16	5.13	2.68
Cn1cc(C(=O)CC2CCCN2C(=O)c2n[nH]c3ccccc23)cn1 (stereo unspecified)	-2.35	1.27	3.62	0.382	2.56	1.94	7.03	-8.13	7.29	2.53	-9.86
Cc1cnc(N2C[C@H]3C[C@H](C(=O)N(C)C)[C@@H](C2)O3)nc1	-4.03	-5.33	5.45	-2.75	6.76	-46.1	1.54	-13.3	-1.04	0	-3.12
